Consider nine compounds from PubChem BioAssay (NCI).

The panel holds about 83,000 compounds, 20% with a hit somewhere; the sample as a whole holds those more often.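 The test compound was applied at a single concentration to cells in 96-well plates for 48 hours, and percent growth was recorded.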 Values without a mark were called inactive. Active and inactive are the calls of the source. How the source made its calls: active means growth percent below 10; inactive means the rest.

Test systems include SR leukemia; RPMI-8226 leukemia; OVCAR-8 ovarian; OVCAR-5 ovarian; OVCAR-4 ovarian; SK-OV-3 ovarian; IGROV1 ovarian; HS 578T breast; NCI/ADR-RES ovarian; T-47D breast; BT-549 breast; MDA-MB-435 melanoma; SW-620 colon; MCF7 breast; HCT-116 colon; HCC-2998 colon; KM12 colon.
Common to all, as to test: NCI-60 one-dose screen, 48 h (100 = growth as untreated, 0 = no growth, -100 = all killed)
Holding throughout (conditions): 10 µM unless noted

As for `Brc1cc(-c2cc(-c3ccc4c(c3)OC=CO4)[nH]n2)cs1`, the growth was 60.9% with SR leukemia; 81% in the test with RPMI-8226 leukemia; 99.4% in the test on OVCAR-8 ovarian; 115% in the test on OVCAR-5 ovarian; 97% with OVCAR-4 ovarian; 86% with SK-OV-3 ovarian. For the same compound, the growth was 66.1% with IGROV1 ovarian; 90% with HS 578T breast; 65.4% in the test with NCI/ADR-RES ovarian; 62.1% with T-47D breast; 109% in the test with BT-549 breast; 28.4% in the test on MDA-MB-435 melanoma. Further, the growth with SW-620 colon was 82.1%; in the test with MCF7 breast, 25.1%; in the test with HCT-116 colon, 84.1%; in the test on HCC-2998 colon it was 94.7%; in the test on KM12 colon, 64.2%.

In the case of `NS(=O)(=O)c1ccc(Nc2nc(N/N=C/C=C/c3ccccc3)nc(Nc3ccccc3)n2)cc1`, the growth in the test on SR leukemia is 14.9%; in the test with RPMI-8226 leukemia, 28.5%; in the test on OVCAR-8 ovarian, 50%; in the test with OVCAR-5 ovarian it was 99.2%; in the test with OVCAR-4 ovarian it was 49.6%; in the test on SK-OV-3 ovarian, 78.3%. Further, the growth was 36.8% with IGROV1 ovarian; 39.7% in the test with HS 578T breast; 91.1% in the test on NCI/ADR-RES ovarian; 18.9% in the test with T-47D breast; 65.9% in the test with BT-549 breast; 51.6% with MDA-MB-435 melanoma. Also, the growth in the test on SW-620 colon was 51.1%; in the test on MCF7 breast it was 16%; with HCT-116 colon, 29.5%; in the test with HCC-2998 colon it was 38.3%; with KM12 colon it was 55.4%.

Consider `CNc1sc(S(=O)(=O)NC)nc1S(=O)(=O)c1ccc(C)cc1`, for which the growth was 101% in the test on SR leukemia; 99.2% with RPMI-8226 leukemia; 102% in the test with OVCAR-8 ovarian; 92.2% in the test on OVCAR-5 ovarian; 108% in the test with OVCAR-4 ovarian; 105% with SK-OV-3 ovarian. Further, the growth is 95.1% with IGROV1 ovarian; 103% in the test with HS 578T breast; 103% in the test with NCI/ADR-RES ovarian; 93.5% in the test with T-47D breast; 99.5% with BT-549 breast; 105% with MDA-MB-435 melanoma. Further, the growth in the test with SW-620 colon is 109%; in the test with MCF7 breast it was 87.6%; in the test with HCT-116 colon, 100%; in the test on HCC-2998 colon it was 103%; in the test on KM12 colon, 103%.

Regarding `CNC(=O)c1cc(N2CCc3cc(NC(=O)Nc4ccc(N5CCOCC5)c(C(F)(F)F)c4)ccc32)ccn1`, the growth in the test with SR leukemia is 14.4%; in the test with RPMI-8226 leukemia, 16%; in the test with OVCAR-8 ovarian it was 23.5%; in the test on OVCAR-5 ovarian, 57.4%; in the test with OVCAR-4 ovarian, 41.4%; with SK-OV-3 ovarian, 80%. In addition, the growth was 37.3% with IGROV1 ovarian; -0.517% (active) with HS 578T breast; 16.8% with NCI/ADR-RES ovarian; 28.1% in the test on T-47D breast; -12.6% (active) in the test on BT-549 breast; 41.5% in the test on MDA-MB-435 melanoma. Moreover, the growth with SW-620 colon is 34.6%; with MCF7 breast, 12.4%; in the test on HCT-116 colon it was 2.52% (active); with HCC-2998 colon it was 22%; with KM12 colon it was 11.1%.

In the case of `NC(=S)n1c(=O)n(-c2cccc(C(F)(F)F)c2)c(=O)c2cc(-c3ccc(F)cc3F)ccc21`, the growth is 5.69% (active) with SR leukemia; -20.8% (active) with RPMI-8226 leukemia; 10.9% in the test with OVCAR-8 ovarian; 9.62% (active) with OVCAR-5 ovarian; 29.9% in the test on OVCAR-4 ovarian; -2.63% (active) in the test with SK-OV-3 ovarian. For the same compound, the growth in the test with IGROV1 ovarian was 21.2%; in the test with HS 578T breast, -2.09% (active); in the test with NCI/ADR-RES ovarian it was 4.95% (active); in the test with T-47D breast, -12.9% (active); with BT-549 breast, -7.8% (active); in the test on MDA-MB-435 melanoma, 2.32% (active). For the same compound, the growth is 15% in the test on SW-620 colon; 1.71% (active) with MCF7 breast; 3.05% (active) in the test with HCT-116 colon; 20.1% in the test with HCC-2998 colon; 6.48% (active) in the test with KM12 colon.

As for `COCCOc1ccc2ncc(C#Cc3cncc(C(=O)Nc4ccc(CN5CCN(C)CC5)c(C(F)(F)F)c4)c3)n2n1`, the growth was 0.746% (active) in the test with SR leukemia; 23.4% in the test on RPMI-8226 leukemia; 24.4% with OVCAR-8 ovarian; 21.8% in the test with OVCAR-5 ovarian; 43.2% with OVCAR-4 ovarian; 24% with SK-OV-3 ovarian. Further, the growth was 9.76% (active) in the test with IGROV1 ovarian; -13.3% (active) in the test with HS 578T breast; 3.81% (active) in the test on NCI/ADR-RES ovarian; 59.6% with T-47D breast; 0.139% (active) with BT-549 breast; 11.5% in the test with MDA-MB-435 melanoma. The growth is -34% (active) in the test with SW-620 colon; -59.8% (active) in the test on MCF7 breast; -86.7% (active) in the test on HCT-116 colon; 33.6% in the test on HCC-2998 colon; 0.84% (active) in the test with KM12 colon.

As to `O=C(COc1ccc(/C=C2\C(=O)Nc3cc(Cl)ccc32)cc1)Nc1ccc(Cl)cc1`, the growth in the test with SR leukemia was 54.8%; with RPMI-8226 leukemia, 60.4%; with OVCAR-8 ovarian it was 63.4%; in the test on OVCAR-5 ovarian, 67.7%; in the test with OVCAR-4 ovarian it was 66.5%; with SK-OV-3 ovarian, 87.1%. For the same compound, the growth in the test on IGROV1 ovarian was 73.3%; in the test on HS 578T breast, 79.1%; in the test with NCI/ADR-RES ovarian it was 66.8%; in the test on T-47D breast, 68%; with BT-549 breast, 70.3%; in the test with MDA-MB-435 melanoma it was 51.2%. Further, the growth in the test on SW-620 colon was 55.3%; with MCF7 breast, 47.1%; with HCT-116 colon, 54.8%; in the test with HCC-2998 colon, 96.1%; in the test with KM12 colon, 36.4%.

With `COC(=O)CNC(=O)c1cccc(-c2cc(=O)c3c(OC)c(OC)c(OC)cc3o2)c1`, the growth in the test on SR leukemia was 85%; with RPMI-8226 leukemia, 94.8%; in the test with OVCAR-8 ovarian, 98%; in the test on OVCAR-5 ovarian, 98.1%; with OVCAR-4 ovarian, 102%; with SK-OV-3 ovarian it was 118%. Moreover, the growth in the test on IGROV1 ovarian is 99.1%; in the test with HS 578T breast it was 99.7%; with NCI/ADR-RES ovarian it was 99.5%; with T-47D breast, 107%; in the test with BT-549 breast, 102%; in the test with MDA-MB-435 melanoma, 107%. Besides, the growth with SW-620 colon was 100%; in the test on MCF7 breast, 89.2%; in the test with HCT-116 colon it was 101%; in the test on HCC-2998 colon, 100%; with KM12 colon, 103%.

Consider `CCCCOc1ccc(S(=O)(=O)N2CCN(c3nc(C)cc(N4CCOCC4)n3)CC2)cc1`, for which the growth was 42.4% in the test on SR leukemia; 3.95% (active) in the test with RPMI-8226 leukemia; 45% with OVCAR-8 ovarian; 50.4% in the test with OVCAR-5 ovarian; 49% with OVCAR-4 ovarian; -11.6% (active) in the test with SK-OV-3 ovarian. The growth with IGROV1 ovarian is 7.73% (active); in the test with HS 578T breast it was 63.6%; in the test on NCI/ADR-RES ovarian, 25.4%; in the test on T-47D breast, 55.9%; with BT-549 breast it was -6.76% (active); in the test with MDA-MB-435 melanoma, 6.06% (active). Moreover, the growth is 28.9% with SW-620 colon; 76.9% in the test with MCF7 breast; -1.17% (active) in the test on HCT-116 colon; 33% in the test on HCC-2998 colon; 4.03% (active) with KM12 colon.
